# Data from PubChem BioAssay AID652105 (National Center for Advancing Translational Sciences (NCATS), 2013).
# Among all 330,000 compounds or so, about 4,100 (1.2%) were called active. Another 2% or so got no clear call; they are omitted. What follows is part of a selection rich in actives, with near analogues and random picks from the rest. Unmarked numbers belong to inactive results. Rule for the calls: active = max response of -50% or lower; inconclusive = between -30% and -50%; inactive = -30% or higher.
# Target: Phosphatidylinositol 5-phosphate 4-kinase type-2 alpha (Homo sapiens) (UniProt P48426)
# Sequence (P48426 whole entry, looked up): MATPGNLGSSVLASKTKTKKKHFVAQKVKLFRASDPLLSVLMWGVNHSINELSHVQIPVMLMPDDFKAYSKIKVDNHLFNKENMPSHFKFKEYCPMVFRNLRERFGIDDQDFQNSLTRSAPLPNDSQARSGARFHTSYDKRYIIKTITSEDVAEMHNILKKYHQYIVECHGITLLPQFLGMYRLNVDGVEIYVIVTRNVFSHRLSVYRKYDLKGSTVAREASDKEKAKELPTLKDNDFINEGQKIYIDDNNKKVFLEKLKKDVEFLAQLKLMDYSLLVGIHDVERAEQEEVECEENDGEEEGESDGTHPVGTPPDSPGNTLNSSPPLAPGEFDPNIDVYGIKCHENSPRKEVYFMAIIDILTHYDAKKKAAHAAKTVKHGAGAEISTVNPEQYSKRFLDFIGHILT
# Assay: qHTS for Inhibitors of phosphatidylinositol 5-phosphate 4-kinase (PI5P4K); note: value at the top dose of about 77 µM
# Conditions: PI5P4Kalpha enzyme, ADP-Glo luminescence, 60 min; active compounds read low
# Method in brief: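 Quantitative HTS of the MLSMR library against PI5P4Kalpha with substrate. ATP added last at 5 microM final; room temperature, 60 minutes. Remaining ATP depleted, ADP converted and read as luminescence.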
# % is set by controls: 0 for no effect and ±100 for the full control effect.
row,SMILES,max response
1,S=c1[nH]nc(-c2cc(-c3ccccc3)n[nH]2)n1/N=C/c1c2ccccc2cc2ccccc12,-58.9% (active)
2,COc1ccc(Br)c(Cn2c(C)c(C(=O)NCc3cccs3)sc2=O)c1,0.248%
3,CC(=O)Nc1cc(-c2ccc(N3CCN(C)CC3)cc2)cn2c(-c3ccc(F)cc3)cnc12,-9.82%
4,CCCOc1ccc(F)cc1-c1cc(C(=O)Nc2ccc(F)cc2)[nH]n1,0.345%
5,CC(=O)N1CC[n+]2c(-c3ccc([N+](=O)[O-])cc3)csc21,-61% (active)
6,c1ccc(-c2cc(-c3nnc4sc(-c5ccccn5)nn34)[nH]n2)cc1,-57.7% (active)
7,COc1cccc(CNC(=O)COC(=O)CN2C(=O)NC3(CCCCC3C)C2=O)c1 (centres undefined),-4.41%
8,O=C(Nc1ncc([N+](=O)[O-])s1)C1COc2ccccc2O1 (centres undefined),-21.4%
9,COc1cc(OC)c(C(=O)NNC(=O)c2ccc(NS(=O)(=O)c3cccs3)cc2)cc1OC,-9.62%
10,COc1cccc(NC(=O)NCCN2CCCCC2)c1,3.3%
11,C[N+](C)(CCCCCC[N+](C)(C)CCCN1C(=O)c2cccc3cccc(c23)C1=O)CCCN1C(=O)c2cccc3cccc(c23)C1=O,-72.8% (active)
12,O=C(NCc1ccccc1)C1c2ccccc2OCC(=O)N1CCCN1CCOCC1 (centres undefined),0.215%
13,CN(C)c1cc(-c2ccc(F)cc2)oc(=O)c1Cl,-9.22%
14,Cc1ccc(/C=N/NC(=O)c2cc3ccccc3cc2O)o1,-60.2% (active)
15,O=C1c2cccnc2C(=O)N1Cc1cccs1,0.461%
16,Cc1cc(Cl)ccc1-c1nc(NCCN(C)C)nc2ccsc12,2.25%
17,COCCN1C(=O)N[C@@H](c2ccccc2)C(C(=O)OC)=C1C,3.31%
18,CCOC(=O)C(C(=O)c1ccccc1)C(c1ccccc1)c1nccc2ccccc12 (centres undefined),-6.07%
19,COc1ccc(-c2nc3ccc(Br)cn3c2Cc2ccc(C)cc2)cc1OC,-8.6%
20,Cc1csc(NC(=O)Nc2ccccc2[N+](=O)[O-])n1,3.76%
21,CCc1nnc(NS(=O)(=O)c2ccc(NC(=O)c3cccc(OC(F)(F)C(F)F)c3)cc2)s1,-19.6%
22,COC(=O)[C@@]12C[C@@H](CC(=O)NCCCCc3ccccc3)C(=O)N(Cc3ccccc3)C1=CCC(C)(C)C2,14.2%
23,CC1(Oc2ccccc2-c2ccno2)CCN(Cc2ccc(-c3ccccc3)o2)C1 (centres undefined),-1.74%

row,SMILES,max response
1,COc1cc(C=C(OC(C)=O)c2ccc3c(c2)OCO3)cc(OC)c1OC,3.06%
2,CC1(C(=O)NCc2ccccc2)CN(S(C)(=O)=O)CC(=O)N1CC(F)(F)F (centres undefined),-7.01%
3,NC(=O)c1c(NC(=O)CSc2nnc(-c3ccco3)n2N)sc2c1CCCC2,-79.7% (active)
4,CCS(=O)(=O)C1=NSC2=NC(=O)/C(=C\c3ccc(OS(=O)(=O)c4ccccc4)cc3)C(=N)N21,-73.6% (active)
5,O=S1(=O)C[C@@H](N2CCN(CCO)CC2)[C@H](COCc2ccccc2)N1,-1.64%
6,Cc1ccc(C)c(C(O)c2ncc(-c3cccc4ccccc34)[nH]2)c1 (centres undefined),-1.21%
7,COC(=O)/C=C\C(=O)Nc1cccc([N+](=O)[O-])c1,-26.6%
8,CC1(C(=O)NCc2ccc(F)c(F)c2)Cc2c(-c3ccc4c(c3)OCO4)ccnc2O1 (centres undefined),0.999%
9,COCCNc1nc(Nc2ccccc2Cl)c2sc(-c3ccccc3)cc2n1,-2.99%
10,CC(C)C[C@@H]1Cc2[nH][nH]c(=O)c2[C@H](CCc2ccccc2)O1,19.9%
11,CC(C)C[C@@H]1COc2cc(N3CCC[C@@H]3CO)ccc2S(=O)(=O)N1,2.99%
12,COc1ccc(-c2ccc(CN3C(CC(C)C)C(=O)N(Cc4cn(CC5CCCCC5)nn4)CCS3(=O)=O)cc2)cn1 (centres undefined),-0.614%
13,Cc1cc(=O)n2[nH]c(-c3cccc(Cl)c3)cc2n1,-3.84%
14,Nc1ccccc1SC(C[N+](=O)[O-])c1ccccc1 (centres undefined),-75.7% (active)
15,Cc1ccc(NS(=O)(=O)c2ccc(N/N=C/c3ccccc3OCC(=O)O)c([N+](=O)[O-])c2)c(C)c1,0.282%
16,CC(C)C[C@@H](COCc1ccc(Cl)cc1)N1CCN(C(=O)c2ccc(Cl)cc2Cl)CCC1=O,15.2%
17,COc1cc(/C=N/O)cc(Br)c1OCc1cccc(Cl)c1,39.6%
18,O=C1c2ccccc2S(=O)(=O)c2cc(N3CCN(c4ccccn4)CC3)ccc21,1.24%
19,Cc1ccsc1C(=O)N/N=C/c1ccc([N+](=O)[O-])cc1,-10.5%
20,CCc1nc2c(OCc3ccc(C(=O)OC)cc3)cccn2c1N(C)C(=O)C(C)C,-5.01%
21,COC(=O)c1sc2[nH]c(=S)n(N)c(=O)c2c1C,-60.5% (active)
22,CCCOc1ccc(F)cc1-c1cc(C(=O)NCc2ccc(F)cc2)[nH]n1,3.63%
23,Fc1ccc(/C=N/n2c(COc3ccccc3)n[nH]c2=S)cc1,5.11%

row,SMILES,max response
1,Cc1cc(=O)n2[nH]c(-c3sccc3-n3c(C)ccc3C)cc2n1,-57.4% (active)
2,CS(=O)(=O)c1ccc2nc(NC(=O)C3C4C=CC(C4)C3C(=O)O)sc2c1 (centres undefined),-8.9%
3,CC(C)(C)OC(=O)N1CCN(C(=O)c2[nH]c(C(F)(F)F)nc2-c2ccccc2)CC1,6.39%
4,CC1(C(=O)Nc2ccc3c(c2)OCCO3)CCN1C(=O)Cc1cc(F)ccc1F (centres undefined),2.77%
5,CCOC(=O)C1=CC[C@@H](c2ccccc2)N(S(=O)(=O)c2ccc(C)cc2)[C@H]1c1cccc(OC)c1,4.01%
6,COc1ccc(-c2cc(NC(C)=O)c3ncc(-c4cc(OC)c(OC)c(OC)c4)n3c2)cn1,-8.79%
7,Cc1cc2nc(-c3ccc(F)cc3)c(Cc3ccsc3)n2c(C)c1Br,7.62%
8,O=C(N/N=C/c1cc(Br)c(O)c([N+](=O)[O-])c1)C(O)(c1ccccc1)c1ccccc1,-58.4% (active)
9,COC(=O)c1ccc2nc(-c3ccccc3)c(Cc3ccc(OC)cc3C)n2c1,-3.87%
10,Cc1cc2nc(-c3ccco3)c(Cc3cccc(F)c3)n2c(C)c1Br,-66.2% (active)
11,Cc1cc(Br)ccc1NC(=O)CCCOc1cc(=O)n(C)c2ccccc12,3.17%
12,O=C(NC(Cc1ccccc1)C(=O)N1CCCC(C(F)(F)F)C1)c1ccccc1 (centres undefined),11.8%
13,CC(=O)c1ccc(S(=O)(=O)N2CCC(Oc3ccc(-n4cnnn4)cc3)CC2)cc1,-1.39%
14,COc1ccc(-c2ccc(C(=O)NCCN3CCOCC3)c3occc23)c(C)c1,2.58%
15,CCOC(=O)[C@]12CCC=C1N(Cc1cccc3ccccc13)C(=O)[C@H](CC(=O)NCc1cccc(C(F)(F)F)c1)C2,11%
16,O=C(NCc1cccnc1)c1cc(C2CCCCN2C(=O)CCc2ccccc2)on1 (centres undefined),-8.66%
17,Clc1cccc(Cc2c(-c3cccc(Cl)c3)nc3ccc(Cl)cn23)c1,-3.6%
18,CC(=O)N1c2ccc(S(=O)(=O)NCCC(=O)N(C)C3CCCCC3)cc2CC1C (centres undefined),-54.5% (active)
19,CCC(C(=O)Nc1c(C)cccc1C)n1c(-c2cc(C)cs2)nc2ccccc21 (centres undefined),0.0253%
20,COC(=O)c1ccc(CN2C(=O)C(Cc3ccccc3)ON=C2c2ncccc2C)o1 (centres undefined),-4%
21,Cc1ccc(N2NC(=O)/C(=C/C=C/c3ccco3)C2=O)cc1C,-13.7%
22,COc1cccc(CNC(=O)CN2C(=O)NC(Cc3ccccc3)(c3ccccc3)C2=O)c1 (centres undefined),-83.2% (active)
23,CC(=O)c1c(C)[nH]c(=S)c(C#N)c1-c1ccc(F)cc1,-20.4%

row,SMILES,max response
1,O=C(Cc1ccc([N+](=O)[O-])cc1)N/N=C/c1ccco1,-5.81%
2,Cc1c(C(=O)N/N=C/c2ccccc2)[nH]c2c([N+](=O)[O-])cccc12,-0.171%
3,O=[N+]([O-])c1cc(S(=O)(=O)Nc2cccc(Cl)c2)ccc1N=Nc1c(O)[nH]c2ccccc12,-75.5% (active)
4,CCCCCn1nnnc1-c1nc2cc3ccccc3cc2[nH]c1=O,-6.84%
5,NC(c1ccccc1)c1csc(NC(=O)Nc2cccc(C(F)(F)F)c2)n1 (centres undefined),-16.7%
6,COc1ccc(C2=NN(C(C)=O)C(c3ccccc3)C2)cc1 (centres undefined),-5.07%
7,COc1cccc2c(C)c(C(=O)O)[nH]c12,-63.9% (active)
8,CN(C)C(=O)N=NC(=O)N(C)C,-58.3% (active)
9,Cc1ccc(-c2ccc(CN3C(C)C(=O)N(Cc4cn(CCC5OCCCO5)nn4)CCS3(=O)=O)cc2)cc1 (centres undefined),-1.32%
10,C[C@H]1CN([C@@H](C)CO)C(=O)c2cc(C3=CCCCC3)cnc2O[C@@H]1CN(C)C(=O)Cc1ccccc1,-2.83%
11,O=C(NCc1cccnc1)c1cc(C2CCCN(C(=O)CCCc3ccccc3)C2)on1 (centres undefined),1.02%
12,C=C1C(=O)[C@]23C[C@H]1CCC2[C@@]1(C)C(C[C@@H]3O)[C@](C)(C(=O)O)CC[C@@H]1O (some centres undefined),3.48%
13,N#Cc1c(-c2ccccc2)cc(-c2ccccc2)nc1SCC(=O)O,-13.7%
14,CCS(=O)(=O)C1=NSC2=NC(=O)/C(=C\c3cc(C)n(-c4cccc(OC)c4)c3C)C(=N)N21,-20.4%
15,Cc1[nH]c2ccccc2c1C(=O)c1cc([C@H](NC(=O)OC(C)(C)C)C(C)C)sc1N,2.87%
16,CC(=O)c1cccc(-c2cnc3c(NC=O)cc(-c4ccccc4Oc4ccccc4)cn23)c1,-13%
17,COc1ccc(-c2cc3nc(NCCOc4ccccc4)ccn3n2)cc1,23.5%
18,C[C@H]1NS(=O)(=O)c2cc(Cl)ccc2O[C@@H]1c1ccccc1,4.12%
19,CC(C)C[C@H]1CNC(=O)C(=O)N1C[C@@H]1CCCN1C[C@H](Cc1ccccc1)N1C[C@H](CC(C)C)N(CC2CCCCCC2)C(=O)C1=O,-0.689%
20,O=C1NC[C@H](CCCCN2CCN(CCc3ccccc3)C(=O)C2=O)N(CC2CCCCC2)C1=O,-2.74%
